The list is not random: actives were taken first. Their share in the collection is about 1.6%.
KCNQ2 block – rat KCNQ2 potassium channel inhibitors, primary screen, cell-based, CHO-K1, FluxOR thallium flux, B-score; Potassium voltage-gated channel subfamily KQT member 2 (Rattus norvegicus), O88943; 20 min; active compounds read low; B-score at 10 µM; 310,000 compounds, 1.1% hits;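 active = fluorescence ratio B-score at most minus 3 library SDs, with starting brightness B-score within 2 library SDs, cut at about -5.5 in these data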
KCNQ2 pot – potentiators of rat KCNQ2 potassium channel | B-score at 10 µM | 310,000 compounds, 0.54% hits | AID 2239, 2010 | CHO-K1 KCNQ2, FluxOR thallium flux fluorescence; active compounds read high;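 active = fluorescence ratio B-score at least 3 SD of library B-scores, with initial fluorescence B-score within 3 of them, cut at about 5.3 in these data; same plate scores as AID 2156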;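 note: B-score of peak minus minimum over baseline fluorescence ratio after K+ and Tl+ stimulus; positive B-score means potentiation of KCNQ2 with more thallium influx and brighter signal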
KCNQ2 inh conf – rat KCNQ2 potassium channel inhibitors, confirmation, cell-based, thallium flux. shares compounds with KCNQ2 block. KCNQ2-expressing cells, inhibition; active compounds read low. activity change, negative = inhibition, % at 10 µM. 1,000 compounds, 57% hits. AID 493025, 2011
KCNQ1 spec – human KCNQ1 channel inhibition, counter-screen for KCNQ2 inhibitor project, cell-based, FluxOR thallium flux; AID 493026, 2011; KCNQ1-expressing cells, FluxOR thallium flux fluorescence; active compounds read low; 1,000 compounds, 15% hits; activity change, negative = inhibition, % at 10 µM; shares compounds with KCNQ2 block;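 active = activity change at least 3 SD of negative controls below their mean in both duplicate wells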;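 note: CHO cells stably transfected with KCNQ1 and depolarized by potassium stimulus; peak minus minimum fluorescence over baseline after thallium addition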
Target sequence (P51787 whole entry, looked up): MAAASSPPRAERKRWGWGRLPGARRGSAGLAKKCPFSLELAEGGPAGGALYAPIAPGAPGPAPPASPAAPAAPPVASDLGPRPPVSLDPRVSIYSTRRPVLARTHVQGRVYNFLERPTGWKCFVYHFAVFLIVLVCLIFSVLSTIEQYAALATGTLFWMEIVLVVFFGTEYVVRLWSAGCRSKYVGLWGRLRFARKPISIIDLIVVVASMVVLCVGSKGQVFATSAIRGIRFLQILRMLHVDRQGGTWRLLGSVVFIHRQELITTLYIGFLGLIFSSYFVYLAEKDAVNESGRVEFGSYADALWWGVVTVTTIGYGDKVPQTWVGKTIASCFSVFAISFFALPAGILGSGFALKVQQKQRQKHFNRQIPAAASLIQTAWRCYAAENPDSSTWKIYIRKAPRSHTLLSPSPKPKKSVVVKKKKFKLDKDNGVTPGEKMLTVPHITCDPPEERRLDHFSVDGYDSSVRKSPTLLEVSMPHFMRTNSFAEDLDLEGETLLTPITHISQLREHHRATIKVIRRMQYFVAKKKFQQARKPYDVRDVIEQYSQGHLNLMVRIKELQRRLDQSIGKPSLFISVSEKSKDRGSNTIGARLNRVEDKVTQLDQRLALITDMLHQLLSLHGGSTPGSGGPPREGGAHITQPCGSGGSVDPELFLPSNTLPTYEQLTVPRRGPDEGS
CHO parental ctr – thallium flux change in parental CHO cells, counter-screen for KCNQ2 inhibitor project; shares compounds with KCNQ2 block; active compounds read low; activity change, % at 10 µM; 1,000 compounds, 14% hits; AID 493029, 2011
KCNQ2 inh confirm – rat KCNQ2 channel inhibitors, confirmation, cell-based, automated patch clamp, single concentration. shares compounds with KCNQ2 block. KCNQ2-expressing cells, automated patch clamp current. 550 compounds, 49% hits. AID 588531, 2011. calls only at 10 µM
Large screens that a line does not name were inactive (follow-up assays come after a bar, where shown). Unless noted, the rule behind the calls is not given here.

OCCN1CCN(Cc2cc(Cl)c3cccnc3c2O)CC1	none
CC(C)(C)OC(=O)N1CCC[C@H]1c1nnc(SC/C=C/c2ccccc2)o1	none (no result: KCNQ2 pot)
CSCCC(NC(=O)COc1ccccc1)C(=O)N1CCCC(C(F)(F)F)C1 (centres undefined)	KCNQ2 block -7 | KCNQ2 inh conf inactive | KCNQ1 spec inactive | CHO parental ctr inactive
O=C(CCSc1nc(-c2ccco2)cc(C(F)(F)F)n1)NCCc1ccccc1	none (no result: KCNQ2 pot)
Brc1cccc(C=Nc2cccc3ncccc23)c1	none
CCC(C)Sc1cccc(-c2nc3ccc(Cl)cn3c2NCc2ccccc2)c1 (centres undefined)	KCNQ2 block -7.3 | KCNQ2 inh conf -33% | KCNQ1 spec -38% | CHO parental ctr -25% | KCNQ2 inh confirm active
Cc1ccc2c(CC(=O)N(CC3CCCO3)c3c(N)n(Cc4ccccc4)c(=O)[nH]c3=O)coc2c1 (centres undefined)	none
O=S(=O)(c1ccc(Cl)s1)N1CCC(Cc2ccccc2)CC1	KCNQ2 block -7.43 | KCNQ2 inh conf inactive | KCNQ1 spec inactive | CHO parental ctr inactive
CN(CCOc1ccccc1)C(=O)C1CCC(=O)N(CCc2ccc(Cl)cc2)C1 (centres undefined)	KCNQ2 block -7.8 | KCNQ2 inh conf inactive | KCNQ1 spec inactive | CHO parental ctr inactive
Fc1ccc(C(c2ccc(F)cc2)N2CCN(C/C=C/c3ccccc3)CC2)cc1	KCNQ2 block -8.6 | KCNQ2 inh conf inactive | KCNQ1 spec inactive | CHO parental ctr inactive
C#CCN(CC=C)C(=O)c1cccc(OC2CCN(S(C)(=O)=O)CC2)c1	none
c1ccc(-c2nc(-c3nccc4ccccc34)oc2-c2ccccc2)cc1	KCNQ2 block -8.6 | KCNQ2 inh conf inactive | KCNQ1 spec inactive | CHO parental ctr inactive
CC(C)C(OC(=O)c1cccs1)C(=O)NCc1ccc(F)cc1 (centres undefined)	none
C=CCc1ccc(OCc2ccc(C(=O)O)o2)c(OC)c1	none (no result: KCNQ2 pot)
CCOC(=O)N1CCN(CC(O)COc2cc(C)ccc2C(C)C)CC1 (centres undefined)	none (no result: KCNQ2 pot)
Cn1c(=O)c([N+](=O)[O-])c(NCCCn2ccnc2)c2ccccc21	none (no result: KCNQ2 pot)
CN(c1ccccc1)S(=O)(=O)c1cccc(NC(=O)c2ccc3ncsc3c2)c1	KCNQ2 block -7.4 | KCNQ2 inh conf inactive | KCNQ1 spec inactive | CHO parental ctr inactive
CCCCN(C(=O)CC1CCCC1)c1c(N)n(CC(C)C)c(=O)[nH]c1=O	none (no result: KCNQ2 pot)
CCc1ccc(OCc2nnc(SCCN3CCOCC3)n2CC)cc1	none
COc1cccc(-n2c(N)c(C#N)c3ccc([N+](=O)[O-])cc3c2=O)c1	none (no result: KCNQ2 pot)
CC(Sc1nnc(-c2cccs2)n1Cc1ccccc1)C(=O)NCc1ccc2c(c1)OCO2 (centres undefined)	KCNQ2 block -9.78 | KCNQ2 inh conf inactive | KCNQ1 spec inactive | CHO parental ctr inactive
O=C(N/C=C\c1ccccc1)NCc1ccc(Cl)cc1	KCNQ2 block -7 | KCNQ2 inh conf inactive | KCNQ1 spec inactive | CHO parental ctr inactive
COC(=O)c1cccc(NC(=S)N2CCN(C)CC2)c1	none (no result: KCNQ2 pot)
Cc1nc2ccccc2n1CCc1ccccc1	none
COC(=O)c1cccc(Nc2c3c(nc4ccccc24)CCC3)c1	KCNQ2 block -6.63 | KCNQ2 inh conf -25.5% | KCNQ1 spec inactive | CHO parental ctr inactive | KCNQ2 inh confirm active
N#Cc1ccccc1N/C=C/C(=O)c1ccc(Cl)cc1	none (no result: KCNQ2 pot)
C=CCOc1ccc2c(CC)cc(=O)oc2c1C	none
COc1ccc(S(=O)(=O)N2CCCC2)cc1NC(=O)c1ccccc1	none (no result: KCNQ2 pot)
CCOC(=O)C1CCCN(C(=O)CCCn2nnnc2CN2CCOCC2)C1 (centres undefined)	none
O=C(CSc1nc2ccccc2c(=O)n1NC(=O)c1ccccc1)c1ccccc1	KCNQ2 block -11.7 | KCNQ2 inh conf -15.5% | KCNQ1 spec inactive | CHO parental ctr inactive | KCNQ2 inh confirm active
Cc1ccc(NC(=O)c2ccccc2N(C)S(=O)(=O)c2ccccc2)c(C)c1	KCNQ2 block -8.4 | KCNQ2 inh conf -34% | KCNQ1 spec inactive | CHO parental ctr inactive | KCNQ2 inh confirm active
CC(=N\NC(=O)c1ccccc1)/C(=N/O)C(=O)Nc1ccccc1	none (no result: KCNQ2 pot)
Cc1coc2cc3oc(=O)c(CC(=O)N[C@@H](CC(C)C)C(=O)O)c(C)c3cc12	none (no result: KCNQ2 pot)
CCOc1ccc(-c2cnc(NCc3cccc4ccccc34)n2CCOC)cc1	KCNQ2 block -9.7 | KCNQ2 inh conf inactive | KCNQ1 spec inactive | CHO parental ctr inactive
COc1ccc(Nc2nc(N)c([N+](=O)[O-])c(NCc3ccccc3)n2)cc1	none (no result: KCNQ2 pot)
COc1cc2c(C#N)c(N3CCN(c4ccccc4OC)CC3)nc(N)c2c(N)n1	none
O=C(Cc1csc(-c2ccccc2)n1)NCc1ccc(F)cc1	none (no result: KCNQ2 pot)
O=C(COc1ccc(F)cc1)N(c1ccccn1)C1CCCCC1	KCNQ2 block -6.8 | KCNQ2 inh conf -28% | KCNQ1 spec inactive | CHO parental ctr inactive | KCNQ2 inh confirm active
COC(=O)c1sc2nc(N3CCCCC3)c3c(c2c1N)CCCC3	none
COc1ccc(C(=O)Nn2c(SCc3cccc([N+](=O)[O-])c3)nc3ccccc3c2=O)cc1	none (no result: KCNQ2 pot)
Cc1nn(C(C)C(=O)N2CCCCC2)c(=O)c2c1sc1ccccc12 (centres undefined)	KCNQ2 block -8.9 | KCNQ2 inh conf -30% | KCNQ1 spec inactive | CHO parental ctr inactive | KCNQ2 inh confirm active
CCN1CCN(C(c2cccs2)C(C)NC(=S)NC2CCCCC2)CC1 (centres undefined)	none (no result: KCNQ2 pot)
CCCSc1ccc([C@H]2N[C@@](C)(C(=O)OC)[C@H]3C(=O)N(C)C(=O)[C@@H]23)cc1OC	none
O=C(OCC(=O)N(CCc1ccccc1)Cc1ccccc1)c1cc(S(=O)(=O)N2CCOCC2)ccc1F	none (no result: KCNQ2 pot)
CCCCCCCCCOC(=O)C(CC(=O)O)N1CCOCC1 (centres undefined)	none (no result: KCNQ2 pot)
CCOC(=O)c1c(-c2ccc(Cl)cc2)csc1NC(=O)CNCc1ccco1	none (no result: KCNQ2 pot)
CCOC(CCn1c(SCc2cccc([N+](=O)[O-])c2)nc2ccccc2c1=O)OCC	KCNQ2 block -7.29 | KCNQ2 inh conf inactive | KCNQ1 spec inactive | CHO parental ctr inactive
COc1ccc(Cl)cc1N(CC(=O)N1CCC(C)CC1)S(C)(=O)=O	none (no result: KCNQ2 pot)
NS(=O)(=O)c1ccc(NNC(=O)c2ccccc2)cc1	none
O=C(NC(=S)Nc1ccc(Cl)cc1)c1cncc(Br)c1	none
COc1ccc(CCN=C(NS(=O)(=O)c2ccc(Cl)cc2)c2ccccc2)cc1	none (no result: KCNQ2 pot)
